Screen size: about 2,300 compounds; about 1,700 (74%) were called active. The set was probably picked from earlier hits. The list shows a part of the results. Results with a measured potency or affinity are listed apart. Unmarked numbers belong to inactive results. No rule for the calls is given here.
Assay: Confirmatory growth inhibition assay, Mycobacterium tuberculosis H37Rv, absence of glycerol (AID 449764);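 also: growth read after 7 days of incubation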
Conditions: no glycerol; series mostly up to 100 µM; inhibition: at the top concentration

Question: For O=C(Nc1cccc(-c2ccc(N3CCCCC3)nn2)c1)c1ccc(Br)o1, which “inhibition” value is on record?
Answer: 4.5%

Question: For CCOC(=O)c1sc(C)c2c(=O)n(CC(=O)c3ccc(Br)cc3)nnc12, which “inhibition” value is on record?
Answer: -0.02%

Question: With CCOC(=O)c1ccc(N2CC(O)=C(c3nc4ccccc4c(=O)[nH]3)C2=N)cc1 as the molecule, how does the “inhibition” value read?
Answer: 0.03%

Question: Which “inhibition” value does the source give for CCN(CC)S(=O)(=O)c1cccc(NC(=O)Nc2cccc(C(F)(F)F)c2)c1 here?
Answer: 13.6%

Question: Which “inhibition” value does the source give for Cc1ccc(-c2cccc(NC(=O)C3C4C=CC(C4)C3C(=O)O)c2)o1 (stereo not drawn) here?
Answer: 19.9%

Question: For CC1Nc2ncnc(N3CCN(c4ccccc4)CC3)c2N(Cc2ccc(Br)cc2)C1=O (stereo not drawn), which “inhibition” value is on record?
Answer: 2.31%

Question: Which “inhibition” value does the source give for COc1cc2[nH]c3c(N4CCN(c5ccccn5)CC4)ncnc3c2cc1OC here?
Answer: 4.78%

Question: Which “inhibition” value does the source give for Clc1ccc(CSc2ncn[nH]2)cc1 here?
Answer: 5.76%

Question: With COc1ccc(-c2ccnc3nc(N4CCN(c5ccccc5)CC4)nn23)cc1 as the molecule, how does the “inhibition” value read?
Answer: 9.15%

Question: With c1ccc(CCN2CN=C(Nc3nc4ccccc4o3)NC2)cc1 as the molecule, how does the “inhibition” value read?
Answer: -12.8%

Question: With Cc1ccc(NC(=O)COC(=O)c2ccc(=O)n(Cc3ccccc3)n2)cc1F as the molecule, how does the “inhibition” value read?
Answer: -2.62%

Question: For COc1cc(OC)nc(Oc2ccccc2C(=O)Oc2ccc(Cl)cc2)n1, which “inhibition” value is on record?
Answer: 5.33%

Question: With CCNc1nc(NC(C)(C)C)nc(N2CCCCC2)n1 as the molecule, how does the “inhibition” value read?
Answer: 6.41%

Question: With O=C(CCCC(=O)OCC(=O)c1cccs1)Nc1ccc(Oc2ccccc2)cc1 as the molecule, how does the “inhibition” value read?
Answer: 10.8%

Question: With COc1ccc(N2COC3c4cccc5cccc(c45)C32)cc1 (stereo not drawn) as the molecule, how does the “inhibition” value read?
Answer: -0.43%

Question: For Brc1ccc(-c2ccc(/C=N/Nc3nncc(-c4ccccc4)n3)o2)cc1, which “inhibition” value is on record?
Answer: 11.6%

Question: With Cn1nnc(NC(=S)NC(=O)c2ccc(-c3ccc(Br)cc3)o2)n1 as the molecule, how does the “inhibition” value read?
Answer: 5.19%

Question: Which “inhibition” value does the source give for Cc1ccc(N/C=C2\C(=O)C3(C)CCC2C3(C)C)cc1C (stereo not drawn) here?
Answer: 2.28%

Question: For Cc1cc(C(=O)N/N=C/c2ccc(-c3ccc([N+](=O)[O-])cc3Cl)o2)n[nH]1, which “inhibition” value is on record?
Answer: 14%

Question: For Cc1ccc(-c2cc(C(F)(F)F)n3nc(C(=O)NCCCn4ccnc4)cc3n2)cc1C, which “inhibition” value is on record?
Answer: -1.7%

Question: With CCOC(=O)/C(=N\Nc1ccc(Br)cc1)N1CC(C)OC(C)C1 (stereo not drawn) as the molecule, how does the “inhibition” value read?
Answer: 12%

Question: Which “inhibition” value does the source give for C=CCn1c(=O)/c(=C/c2ccc(Cl)cc2)s/c1=C(/C#N)c1nnc2n1CCCCC2 here?
Answer: -2.32%

Question: For Nc1ccc2c(c1)oc1ccccc12, which “inhibition” value is on record?
Answer: -7.66%

Question: With CCOC(=O)NNc1ccccc1 as the molecule, how does the “inhibition” value read?
Answer: 5.17%

Question: Which “inhibition” value does the source give for CC1(CCc2ccccc2)NC(=S)N(c2ccc(Cl)cc2)N1 (stereo not drawn) here?
Answer: 10.4%

Question: For Cn1c(=O)c2[nH]c(-c3ccc(S(=O)(=O)O)cc3)nc2n(C)c1=O, which “inhibition” value is on record?
Answer: 0.47%

Question: For COc1ccc(NC2=C(C(C)=O)C(c3ccc4c(c3)OCO4)C(C(C)=O)C(C)(O)C2)cc1 (stereo not drawn), which “inhibition” value is on record?
Answer: -3.81%

Question: For Nc1ccc(Oc2ccc3c(c2)OCO3)cc1, which “inhibition” value is on record?
Answer: -3.59%

Question: With Nc1ccc2c(c1)nnn2-c1ccccc1 as the molecule, how does the “inhibition” value read?
Answer: 5.99%

Question: For O=S(=O)(Nc1ccn(-c2ccccc2)n1)c1ccc(Br)cc1, which “inhibition” value is on record?
Answer: 9.63%

Question: With Cc1ccc(S(=O)(=O)c2nc(Nc3nccs3)sc2Cl)cc1 as the molecule, how does the “inhibition” value read?
Answer: -5.86%

Question: With O=C(CSc1nc2cc(Cl)ccc2o1)c1cccs1 as the molecule, how does the “inhibition” value read?
Answer: 0.59%

Question: With COC12C(COC(N)=O)C3=C(C(=O)C(C)=C(N)C3=O)N1CC1C2N1C (stereo not drawn) as the molecule, how does the “inhibition” value read?
Answer: -32.4%

Question: For Oc1ccc(Br)cc1/C=N/Nc1nc(N2CCCCC2)nc(N2CCOCC2)n1, which “inhibition” value is on record?
Answer: -9.39%

Question: With Nc1ccc(CCc2ccc(N)cc2)cc1 as the molecule, how does the “inhibition” value read?
Answer: -3.99%

Question: With COc1cc(/C=N/N(C)c2ccccc2)cc(Cl)c1O as the molecule, how does the “inhibition” value read?
Answer: 1.6%

Question: Which “inhibition” value does the source give for COc1cc2c(-c3ccc4[nH]ccc4c3)c(-c3ccc(C#N)cc3)oc(=O)c2cc1OC here?
Answer: 22.6%

Question: For O=C1NC(=O)/C(=C/c2ccc(-c3cccc([N+](=O)[O-])c3)o2)S1, which “inhibition” value is on record?
Answer: 2.2%

Question: Which “inhibition” value does the source give for O=[N+]([O-])c1ccc(-c2ccc(/C=N/c3c(-c4ccco4)nc4ccccn34)o2)cc1 here?
Answer: 1.4%

Question: Which “inhibition” value does the source give for O=[N+]([O-])c1ccc(-c2csc(NN=C3CCCC3)n2)cc1 here?
Answer: 1.6%

Question: For Nc1c(C(=O)Nc2ccc(Br)cc2)sc2nc(-c3ccco3)ccc12, which “inhibition” value is on record?
Answer: 2.28%

Question: With CCCCn1cnc2cc(NCc3cccc(OC)c3O)ccc21 as the molecule, how does the “inhibition” value read?
Answer: 24.5%

Question: With COc1ccc(NC(C#N)c2ccc(OC)cc2)cc1 (stereo not drawn) as the molecule, how does the “inhibition” value read?
Answer: 3.18%

Question: Which “inhibition” value does the source give for Nc1ccn([C@@H]2O[C@H](CO)[C@@H](O)C2O)c(=O)n1 (stereo partly drawn) here?
Answer: 0.82%

Question: Which “inhibition” value does the source give for O=C(CSCC(=O)Nc1ccc2ccccc2c1)NCc1ccccc1 here?
Answer: -0.93%

Question: Which “inhibition” value does the source give for Cn1ccnc1-c1nnn(-c2ccc(Cl)c(Cl)c2)n1 here?
Answer: -4.2%

Question: For CCOc1ccc(-n2c(-c3ccc(Br)cc3)c[n+]3c2CCCCC3)cc1, which “inhibition” value is on record?
Answer: 28.2%

Question: With c1ccc(Cn2nnc3c(N4CCc5ccccc5C4)ncnc32)cc1 as the molecule, how does the “inhibition” value read?
Answer: 10.7%

Question: With Cn1c(=O)c(C(=O)COC(=O)c2cc(C(F)(F)F)nc3c(C(F)(F)F)cccc23)c(N)n(CC2CC2)c1=O as the molecule, how does the “inhibition” value read?
Answer: -1.78%

Question: For Cc1cc(NC(=O)c2noc3c2CCCC3)nn1Cc1ccc(Cl)cc1, which “inhibition” value is on record?
Answer: -5.15%

Question: With Cc1ccc(NC(=O)/C(Cl)=C\c2ccccc2)cc1 as the molecule, how does the “inhibition” value read?
Answer: -8.13%

Question: For Nc1ccc2c(c1)Cc1ccccc1-2, which “inhibition” value is on record?
Answer: -1.21%

Question: Which “inhibition” value does the source give for C/C=C(\C)C(=O)Nc1cccc(C2=NOC3(C2)C[C@H](C(N)=O)N(C(=O)c2cc([N+](=O)[O-])cc([N+](=O)[O-])c2)C3)c1 (stereo partly drawn) here?
Answer: 20.7%

From PubChem BioAssay AID449764 (Southern Research Specialized Biocontainment Screening …, 2010)
